# G9a inh: inhibitors of human histone lysine methyltransferase G9a. G9a H3K9 monomethylation, AlphaScreen, 2 h. actives 8.8% (n = 350,000). Q96KQ7. Potency, µM (series often up to 102 µM), for the others: top-dose activity, negative = inhibition, hits mostly inhibitors. AID 504332; further: on the % scale 0 is the no-effect control and ±100 the full control effect; nearly all actives have a fitted effect of over 75% in size
#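 Enzyme 20 nM + cpd, 15 min RT; add b-H3K9 pep 500 nM / SAM 20 uM; 2 h RT; anti-H3K9me1 Ab 0.5 ug/mL + SA donor / anti-rabbit acceptor beads 20 ug/mL each, 10 min; AlphaScreen read.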
# BAZ2B inh: blocks human BAZ2B | Q9UIF8 | AlphaScreen BAZ2B-H3K14Ac peptide displacement | Potency, µM (highest dose often 114 µM), inactives show at the highest dose activity change, negative = inhibition, most hits filed as inhibitors | actives 4.4% (n = 360,000); further: on the % scale 0 is the no-effect control and ±100 the full control effect; nearly all actives have a fitted effect of over 60% in size
#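 AlphaScreen displacement: compounds (up to 110uM) incubated 30 min at room temperature with a preformed 50 nM BAZ2B/50 nM biotinylated H3K14Ac peptide complex in PBS pH 7.4 with Tween-20. Donor and acceptor beads at 10 ug/mL final added, 20 min light-protected before reading.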
# GLS inhibitor: glutaminase GLS (human) inhibition. Potency, µM (top dose mostly 45.5 µM), for the others: at the highest dose activity change, negative = inhibition, usual class: inhibitors. O94925. GLS enzymatic activity, qHTS titration. AID 624170. actives 0.21% (n = 410,000); further: on the % scale 0 is the no-effect control and ±100 the full control effect
#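 hKGA in 45 mM KH2PO4 (pH 8.2), 0.02% Tween-20 with compound, then 1mM L-Glutamine (stock as added) plus glutamate oxidase/HRP/Amplex red coupling mix. Fluorescence read initially and after 30 min at RT; signal change reflects glutamate formation.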
# JMJD2A Tudor inh: inhibitors of human JMJD2A Tudor domain. AlphaScreen JMJD2A-Tudor / H3K4me3 peptide binding. O75164. actives 4.4% (n = 390,000). Potency, µM (doses to about 114 µM), for the others: at the top dose activity change, negative = inhibition, usual class: inhibitors. AID 504339; further: on the % scale 0 is the no-effect control and ±100 the full control effect; nearly all actives have a fitted effect of over 50% in size
# HP1b binding inh: inhibitors of HP1-beta chromodomain binding to methylated histone tails | AlphaScreen HP1-beta / biotin-H3K9me3 peptide binding | Potency, µM (doses to about 114 µM), without a hit: top-dose activity change, negative = inhibition, hits mostly inhibitors | actives 0.56% (n = 390,000) | AID 540317; further: nearly all actives have a fitted effect of over 70% in size
#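 Compound inhibition of the preformed complex between 50 nM HP1-beta and 50 nM biotinylated H3K9me3 peptide was read by AlphaScreen. Buffer was PBS pH 7.4 with 0.01% Tween-20. Incubations ran 30 min at room temperature, with 10 ug/mL donor/acceptor beads.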
# L3MBTL1 inh: L3MBTL1 (human) inhibition; Q9Y468; AlphaScreen L3MBTL1–H3K9me1 peptide binding; Potency, µM (highest dose often 57.1 µM), without a hit: top-dose activity, negative = inhibition, most hits filed as inhibitors; actives 0.66% (n = 230,000); further: on the % scale 0 is the no-effect control and ±100 the full control effect; nearly all actives have a fitted effect of over 60% in size
#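 First, the protein-peptide complex forms for 30 min at room temperature (L3MBTL1 50 nM, biotinylated H3K9me1 peptide 75 nM). Next, compounds are pin-transferred and incubated 30 min. Finally, AlphaScreen beads are added and read after 30 min.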
# Numbers without * were called inactive; ? = inconclusive; · = no result shown; [ ] = dose if it differs, or a comment. In the library only some 10% were active in any assay of this set; here they are far more common. The call rests on the fitted dose curve; in most records, active means well fitted curve in the direction sought with a large enough effect; inconclusive means small, poorly fitted or top-dose-only effect, or another doubt; inactive means no such curve, though single readings can be large; an effect the other way counts as inactive or inconclusive. Potency means the concentration at half of the fitted maximal effect.
SMILES,G9a inh,BAZ2B inh,GLS inhibitor,JMJD2A Tudor inh,HP1b binding inh,L3MBTL1 inh
Cc1ccc(NC(=O)Cn2c(O)c(N=NC(=O)c3cc4ccccc4cc3O)c3ccccc32)cc1,?,-34.4%,10.4%,-26.7%,11.5%,-7.3%
COc1ccc(N2C(=O)CC(N3CCC(O)(c4cccc(C(F)(F)F)c4)CC3)C2=O)cc1 (stereo not given),39.8µM*,-0.3%,-3.5%,-16.4%,69.2%,9.5%
CCCn1c(NCc2ccccn2)nc2ccccc21,5.62µM*,56.2µM*,24.3%,20µM*,12.0%,-14.9%
COc1cc2[nH]c(=O)n(Cc3ccc(C(=O)NCc4ccccc4)cc3)c(=O)c2cc1OC,5.1%[59 µM],-1.2%,-7.6%,-5.8%,39.9%,·
CCOC(=O)N1CCN(c2c(Nc3ccc4c(c3)OCCO4)c(=O)c2=O)CC1,?,-18.9%,48.4%,-12.1%,73.5%,·
Cc1ccc(NC(=O)c2sc3nc(-c4ccncc4)ccc3c2N)cc1,?,1.0%,1.2%,1.7%,40.8%,·
C=CCNc1nc(N)c(C(=O)c2ccc3c(c2)OCO3)s1,50.1µM*,?,12.1%,-32.6%,-25.9%,-8.4%
CC1=NN(C(=O)c2ccncc2)C(=O)C1N=Nc1ccc2ccccc2c1 (stereo not given),·,·,21.4%,?,25.1µM*,·
COc1cccc(NS(=O)(=O)c2ccc3[nH]cc(C(=O)N(C)C4CCCCC4)c(=O)c3c2)c1,?,-9.4%,2.0%,-25.3%,-1.9%,·
COc1cccc(C(c2sc3nc(-c4ccco4)nn3c2O)N2CCOCC2)c1 (stereo not given),-30.3%[59 µM],-12.6%,-1.6%,-1.0%,32.2%,·
N#Cc1nc(Nc2cc(F)cc(F)c2)nc(NC2CCCC2)n1,·,·,·,-11.6%,·,·
COc1ccc(OC)c(NC(=O)Cc2csc(NC(=O)Nc3ccccc3OC)n2)c1,44.7µM*,0.5%,2.7%,?,-21.3%,-16.2%
CC(=O)Nc1ccc(-c2nnc3n(Cc4ccc(C)cc4)c(=O)c4ccccc4n23)cc1,-5.5%[59 µM],16.4%,-2.3%,-15.2%,65.0%,·
Cc1ccccc1C(=O)n1nc(-c2ccco2)nc1NCc1ccc(Cl)cc1,5.1%[59 µM],-14.8%,-0.8%,-7.3%,-4.9%,·
CC1=C(SCCC#N)S/C(=C2\SC(C)=C(SCCC#N)S2)S1,1.26µM*,-32.4%,10.9%,56.2µM*,?,-14.9%
CCN(CC)c1ccc(CN(C(=O)c2cccs2)C2CCS(=O)(=O)C2)cc1 (stereo not given),39.8µM*,?,17.0%,?,4.8%,·
CCN(CC)C(=O)c1[nH]cnc1C(=O)Nc1ccc(OC)cc1,-0.9%[59 µM],-37.6%,2.8%,-9.4%,18.4%,·
CCOC(=O)c1c(C)n(CC(O)c2ccccc2)c2ccc(O)cc12 (stereo not given),56.2µM*,?,15.3%,-25.2%,17.4%,-9.3%
C[C@@H](NC(=O)/C(C#N)=C/c1ccc(O)c(O)c1)c1ccccc1,2.82µM*,35.5µM*,66.5%,39.8µM*,?,-27.2%
CCOC(=O)C1CCN(CC(=O)N2C(C)CCCC2C)CC1 (stereo not given),8.91µM*,50.1µM*,-5.8%,5.01µM*,44.7µM*,-6.0%
C=CCNC(=O)CSc1nc2cc(C(=O)OCC)ccc2n1CC,7.6%,-4.3%,-4.2%,-6.3%,17.9%,·
Cc1ccccc1CN1CCN(C(=O)c2cccc3ccccc23)CC1,20µM*,56.2µM*,3.7%,25.1µM*,?,-0.9%
COc1ccc(NC(=O)NNc2cc(N3CCOCC3)nc(N3CCOCC3)n2)cc1,0.2%,-13.8%,20.6%,-9.5%,36.2%,-2.5%
Cc1coc2cc3oc(=O)c(CC(=O)NCc4ccccc4)c(C)c3cc12,3.0%[59 µM],-11.7%,1.3%,-11.3%,27.0%,·
CCn1c(SCc2cccc(C(=O)O)c2)nnc1-c1ccccc1,56.2µM*,-2.3%,-3.5%,-10.8%,24.2%,2.2%
Cc1cc(C)c(OCC(=O)Nc2ccc(S(=O)(=O)N3CCOCC3)cc2)c(C)c1,44.7µM*,-15.9%,5.5%,-17.5%,8.8%,·
O=[N+]([O-])c1cc(C(F)(F)F)cc([N+](=O)[O-])c1NCCNC(=S)Nc1cccc(F)c1,?,17.8µM*,-2.9%,39.8µM*,-25.0%,?
CCn1nc(C(=O)Nc2ccc(S(=O)(=O)Nc3nccs3)cc2)c2ccccc2c1=O,?,?,-3.9%,-19.2%,-4.5%,·
COc1cc2c(cc1OC)CN(CC(=O)Nc1cccc(C)c1)CC2,6.4%[59 µM],-4.8%,-0.4%,11.0%[57.1 µM],25.0%,1.2%
CC(=O)c1cccc(NC(=O)N2CCC(CN3CCCCC3)CC2)c1,-3.4%[59 µM],2.8%,5.3%,-13.5%,-4.9%,·
